Source: PubChem BioAssay (EPA / NIEHS)
Active and inactive are the calls of the source. Rule for the calls: active = hit-call score of the fitted dose curve at least 0.9, where 1 is the maximum; inactive = score below 0.9.

Assays:
[1] = ATG_E_Box_CIS: Attagene CIS-FACTORIAL HepG2 Assay for human Enhancer Box (E-box) (AID 2282936); conditions: HepG2 E-box cis-reporter transcription, actives raise or lower the signal
Summary of the method: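 HepG2 cells transiently transfected with multiplexed cis-element reporter units, dosed 24 h; reporter mRNA quantified by RT-PCR, 6-FAM labelling, HpaI digestion and capillary electrophoresis. E-box (USF1) signal fitted bidirectionally vs DMSO.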

[2] = ATG_M_61_CIS: Attagene CIS-FACTORIAL HepG2 Assay for M61 Transcription Factor (Internal Marker) (AID 2282937); conditions: HepG2 Attagene CIS-FACTORIAL M61 internal marker reporter; actives raise or lower the signal
Summary of the method: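 Transfect HepG2 with MRTUs; dose 24 h; isolate RNA; reverse-transcribe with DNase I treatment; PCR-amplify, FAM-label and cut with HpaI for 2 h at 37 C; resolve by CE. Bidirectional fitting against DMSO.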

[3] = ATG_EGR_CIS: Attagene CIS-FACTORIAL HepG2 Assay for human Early Growth Response 1 (EGR1) (AID 2282938); conditions: HepG2 Attagene CIS-FACTORIAL EGR reporter mRNA; actives raise or lower the signal
Summary of the method: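 After a 24 h treatment of transiently transfected HepG2 cells, total RNA was reverse-transcribed and reporter sequences PCR-amplified, labelled and run on capillary electrophoresis. Reporters sit under cis-regulatory promoters sensing endogenous factors.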

[4] = ATG_M_19_CIS: Attagene CIS-FACTORIAL HepG2 Assay for M19 Transcription Factor (Internal Marker) (AID 2282939); conditions: HepG2 Attagene CIS-FACTORIAL M19 internal marker reporter; actives raise or lower the signal
Summary of the method: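 In this multiplexed cell assay, transiently transfected HepG2 reporter units report endogenous transcription-factor activity; after 24 hours of treatment, labelled reporter cDNA fragments are quantified by capillary electrophoresis and fitted bidirectionally against DMSO.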

[5] = ATG_ERE_CIS: Attagene CIS-FACTORIAL HepG2 Assay for Estrogen Response Element (ERE) (AID 2282940); conditions: HepG2 ERE cis-reporter, Attagene RNA transcript; actives raise or lower the signal
Summary of the method: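 Measuring endogenous transcription factor output, the assay doses transfected HepG2 cells for 24 hours and quantifies reporter transcripts by fluorescent RT-PCR and capillary electrophoresis, with DMSO as baseline.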

[6] = ATG_Ets_CIS: Attagene CIS-FACTORIAL HepG2 Assay for human Erythroblast Transformation Specific (ETS) (AID 2282941); conditions: HepG2 ETS cis-reporter transcription, actives raise or lower the signal
Summary of the method: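 HepG2 cells transiently transfected with cis-promoter reporter transcription units were dosed for 24 h; reporter mRNA was measured by RT-PCR, 6-FAM primer extension, HpaI digestion and capillary electrophoresis, with bidirectional fitting against DMSO baseline.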

[7] = target: Hepatocyte nuclear factor 3-beta (Homo sapiens) (UniProt Q9Y261); experiment: ATG_FoxA2_CIS: Attagene CIS-FACTORIAL HepG2 Assay for human Forkhead box A2 (FOXA2) (AID 2282942); conditions: HepG2 cis-reporter transcription factor activity, 24 h; actives raise or lower the signal
Sequence of Hepatocyte nuclear factor 3-beta (Homo sapiens) (Q9Y261 whole entry, looked up): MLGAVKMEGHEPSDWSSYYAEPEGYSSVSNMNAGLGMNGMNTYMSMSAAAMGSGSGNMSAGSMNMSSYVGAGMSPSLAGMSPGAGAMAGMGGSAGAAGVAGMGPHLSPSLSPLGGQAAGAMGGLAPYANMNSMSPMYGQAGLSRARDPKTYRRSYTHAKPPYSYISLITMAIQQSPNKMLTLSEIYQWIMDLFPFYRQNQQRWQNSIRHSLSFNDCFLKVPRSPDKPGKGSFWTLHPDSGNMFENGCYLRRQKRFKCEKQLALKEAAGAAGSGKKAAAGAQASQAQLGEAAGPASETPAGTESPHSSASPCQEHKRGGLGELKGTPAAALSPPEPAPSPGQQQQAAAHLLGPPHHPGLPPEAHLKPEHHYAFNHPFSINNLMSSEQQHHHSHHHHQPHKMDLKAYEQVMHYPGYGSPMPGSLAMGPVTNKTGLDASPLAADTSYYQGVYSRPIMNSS
Summary of the method: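 24 h dosing of HepG2 bearing cis-reporter constructs; mRNA readout by RT-PCR/CE fluorescence; bidirectional fit, DMSO baseline.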

[8] = ATG_FoxO_CIS: Attagene CIS-FACTORIAL HepG2 Assay for human Forkhead box O (FoxO) (AID 2282943); conditions: HepG2 Attagene cis-reporter, FoxO element, mRNA; actives raise or lower the signal
Summary of the method: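 HepG2 cells transiently transfected with cis-element-driven reporter units report endogenous FoxO activity. After 24 h chemical exposure, reporter mRNA quantified by RT-PCR, fluorescent labeling, HpaI digestion and capillary electrophoresis; bidirectional fit versus DMSO.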

[9] = ATG_GATA_CIS: Attagene CIS-FACTORIAL HepG2 Assay for human GATA Binding Protein (AID 2282944); conditions: HepG2 GATA cis-element reporter, Attagene multiplex mRNA; actives raise or lower the signal
Summary of the method: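 Measures endogenous transcription factor-driven reporter mRNA in HepG2 cells transiently carrying cis-regulated constructs. 24 h dosing; RNA via oligo(dT) reverse transcription, PCR, HpaI digestion, capillary electrophoresis; fitted relative to DMSO.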

[10] = ATG_GLI_CIS: Attagene CIS-FACTORIAL HepG2 Assay for human Zinc Finger Protein GLI1 (AID 2282945); conditions: HepG2, Attagene cis-factorial reporter mRNA, GLI element; actives raise or lower the signal
Summary of the method: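 Transiently transfected HepG2 cells report endogenous transcription factor activity via cis-element-driven reporter units. After 24 h compound exposure, reporter mRNA was measured by RT-PCR with capillary electrophoresis; bidirectional fitting against DMSO baseline.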

[11] = target: Bile acid receptor (Homo sapiens) (UniProt Q96RI1); experiment: ATG_IR1_CIS: Attagene CIS-FACTORIAL HepG2 Assay for human Nuclear Receptor Subfamily 1 Group H Member 4 (NR1H4), IR1 submotif (AID 2282946); conditions: IR1 reporter transcription, actives raise or lower the signal
Sequence of Bile acid receptor (Homo sapiens) (Q96RI1 whole entry, looked up): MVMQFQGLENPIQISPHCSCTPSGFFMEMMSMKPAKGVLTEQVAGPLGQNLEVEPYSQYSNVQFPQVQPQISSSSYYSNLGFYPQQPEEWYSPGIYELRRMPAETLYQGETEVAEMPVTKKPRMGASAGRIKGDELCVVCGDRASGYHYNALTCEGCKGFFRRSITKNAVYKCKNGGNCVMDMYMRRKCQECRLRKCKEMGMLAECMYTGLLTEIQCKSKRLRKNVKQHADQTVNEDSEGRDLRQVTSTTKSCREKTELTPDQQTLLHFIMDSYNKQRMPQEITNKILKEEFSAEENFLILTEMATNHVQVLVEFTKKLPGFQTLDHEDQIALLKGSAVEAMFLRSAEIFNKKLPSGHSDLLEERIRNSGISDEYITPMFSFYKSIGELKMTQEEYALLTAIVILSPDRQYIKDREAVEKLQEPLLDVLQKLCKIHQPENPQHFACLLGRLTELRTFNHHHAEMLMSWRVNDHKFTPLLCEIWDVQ
Summary of the method: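 HepG2 cells transiently transfected with multiple cis-promoter-driven reporter units to measure endogenous transcription factor activity; 24 h exposure. Reporter mRNA read by RT-PCR, FAM labelling, HpaI digestion and capillary electrophoresis. Bidirectional fit versus DMSO.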

[12] = ATG_GRE_CIS: Attagene CIS-FACTORIAL HepG2 Assay for human Glucocorticoid Response Elements (GRE) (AID 2282947); conditions: HepG2 GRE cis-reporter, Attagene multiplex mRNA; actives raise or lower the signal
Summary of the method: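 Transiently transfected HepG2 cells carrying GRE cis-reporter units (endogenous TF activity) dosed 24 h; reporter mRNA quantified by RT-PCR, 6-FAM labelling, HpaI digestion and capillary electrophoresis. Bidirectional fit versus DMSO baseline.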

[13] = ATG_ISRE_CIS: Attagene CIS-FACTORIAL HepG2 Assay for human Interferon Regulatory Factor 1 (IRF1) binding to an Interferon-Stimulated Response Element (ISRE) (AID 2282948); conditions: HepG2 ISRE cis-reporter (Attagene), mRNA transcription readout; actives raise or lower the signal
Summary of the method: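 HepG2 cells transiently transfected with multiplexed cis-promoter reporter units; after 24 h compound exposure, reporter mRNA quantified by RT-PCR, FAM labelling, HpaI digestion and capillary electrophoresis. Bidirectional fit versus DMSO baseline.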

[14] = ATG_M_32_CIS: Attagene CIS-FACTORIAL HepG2 Assay for M32 Transcription Factor (Internal Marker) (AID 2282949); conditions: HepG2 Attagene cis-factorial M32 reporter, mRNA; actives raise or lower the signal;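 note: background control marker of the multiplexed CIS panel rather than a real target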
Summary of the method: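 Fluorescent capillary electrophoresis peaks of HpaI-digested, FAM-labelled RT-PCR reporter products give the signal. Source: transiently transfected human liver HepG2 cells, 24 h after chemical dosing; bidirectional fitting against DMSO.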

[15] = ATG_M_06_CIS: Attagene CIS-FACTORIAL HepG2 Assay for M06 Transcription Factor (Internal Marker) (AID 2282950); conditions: HepG2 Attagene CIS-FACTORIAL M06 internal marker reporter; actives raise or lower the signal
Summary of the method: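 One of many multiplexed endpoints: HepG2 reporter mRNA after 24 h dosing, detected by RT-PCR and capillary electrophoresis fluorescence; gain or loss of signal analysed against DMSO.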

[16] = target: Hypoxia-inducible factor 1-alpha (Homo sapiens) (UniProt Q16665); experiment: ATG_HIF1a_CIS: Attagene CIS-FACTORIAL HepG2 Assay for human Hypoxia Inducible Factor 1 (HIF1A) (AID 2282951); conditions: HepG2 Attagene cis-factorial HIF1a reporter transcription; actives raise or lower the signal
Sequence of Hypoxia-inducible factor 1-alpha (Homo sapiens) (Q16665 whole entry, looked up): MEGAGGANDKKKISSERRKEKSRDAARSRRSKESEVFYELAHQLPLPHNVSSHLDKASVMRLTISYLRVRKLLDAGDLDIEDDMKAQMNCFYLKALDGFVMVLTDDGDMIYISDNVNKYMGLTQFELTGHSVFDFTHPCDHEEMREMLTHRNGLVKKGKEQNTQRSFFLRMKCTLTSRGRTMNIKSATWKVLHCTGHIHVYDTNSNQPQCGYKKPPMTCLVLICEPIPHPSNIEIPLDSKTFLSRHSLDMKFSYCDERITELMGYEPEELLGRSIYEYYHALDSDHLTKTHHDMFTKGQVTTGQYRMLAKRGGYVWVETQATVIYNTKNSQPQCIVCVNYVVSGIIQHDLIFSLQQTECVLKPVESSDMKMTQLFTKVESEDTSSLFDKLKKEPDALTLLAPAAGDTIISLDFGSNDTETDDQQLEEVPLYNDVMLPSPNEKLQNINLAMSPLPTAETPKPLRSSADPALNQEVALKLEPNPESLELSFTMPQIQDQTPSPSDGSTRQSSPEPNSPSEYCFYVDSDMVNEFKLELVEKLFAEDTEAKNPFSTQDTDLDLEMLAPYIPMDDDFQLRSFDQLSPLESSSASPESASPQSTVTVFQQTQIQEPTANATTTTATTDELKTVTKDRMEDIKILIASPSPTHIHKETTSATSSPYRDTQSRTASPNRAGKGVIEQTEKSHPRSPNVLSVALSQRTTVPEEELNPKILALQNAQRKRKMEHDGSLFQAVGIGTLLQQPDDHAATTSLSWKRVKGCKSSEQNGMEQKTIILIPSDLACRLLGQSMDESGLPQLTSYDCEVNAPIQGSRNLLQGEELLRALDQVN
Summary of the method: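 After 24 h chemical exposure of reporter-transfected HepG2 cells, reporter cDNA was PCR-amplified, labelled by 6-FAM primer extension (2 min 95 C, 20 s 68 C, 10 min 72 C), HpaI-cut (2 h, 37 C) and analysed by CE.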

[17] = target: Hepatocyte nuclear factor 6 (Homo sapiens) (UniProt Q9UBC0); experiment: ATG_HNF6_CIS: Attagene CIS-FACTORIAL HepG2 Assay for human Hepatocyte Nuclear Factor 6 (HNF6) (AID 2282952); conditions: HepG2 Attagene cis-factorial HNF6 reporter transcription; actives raise or lower the signal
Sequence of Hepatocyte nuclear factor 6 (Homo sapiens) (Q9UBC0 whole entry, looked up): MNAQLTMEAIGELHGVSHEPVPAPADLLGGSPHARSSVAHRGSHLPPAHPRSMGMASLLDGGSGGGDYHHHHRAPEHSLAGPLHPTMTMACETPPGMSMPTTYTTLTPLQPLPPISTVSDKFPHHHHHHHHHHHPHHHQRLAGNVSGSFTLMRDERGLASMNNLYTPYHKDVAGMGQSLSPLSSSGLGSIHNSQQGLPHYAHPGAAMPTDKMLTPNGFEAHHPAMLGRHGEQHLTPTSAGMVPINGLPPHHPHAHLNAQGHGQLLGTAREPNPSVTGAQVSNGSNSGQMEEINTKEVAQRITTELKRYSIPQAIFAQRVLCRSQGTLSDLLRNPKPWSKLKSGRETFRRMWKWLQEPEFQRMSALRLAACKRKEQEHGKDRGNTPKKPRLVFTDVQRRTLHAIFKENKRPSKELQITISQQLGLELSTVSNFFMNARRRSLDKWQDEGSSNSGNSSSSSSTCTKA
Summary of the method: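 HepG2 cells transiently transfected with cis-element-driven multiple reporter transcription units, dosed 24 h; reporter mRNA quantified by RT-PCR, FAM primer extension, HpaI digestion and capillary electrophoresis; bidirectional fit versus DMSO baseline.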

[18] = target: Heat shock factor protein 1 (Homo sapiens) (UniProt Q00613); experiment: ATG_HSE_CIS: Attagene CIS-FACTORIAL HepG2 Assay for human Heat Shock Transcription Factor 1 (HSE) (AID 2282953); conditions: HepG2 HSE cis-reporter, Attagene RNA transcription; actives raise or lower the signal
Sequence of Heat shock factor protein 1 (Homo sapiens) (Q00613 whole entry, looked up): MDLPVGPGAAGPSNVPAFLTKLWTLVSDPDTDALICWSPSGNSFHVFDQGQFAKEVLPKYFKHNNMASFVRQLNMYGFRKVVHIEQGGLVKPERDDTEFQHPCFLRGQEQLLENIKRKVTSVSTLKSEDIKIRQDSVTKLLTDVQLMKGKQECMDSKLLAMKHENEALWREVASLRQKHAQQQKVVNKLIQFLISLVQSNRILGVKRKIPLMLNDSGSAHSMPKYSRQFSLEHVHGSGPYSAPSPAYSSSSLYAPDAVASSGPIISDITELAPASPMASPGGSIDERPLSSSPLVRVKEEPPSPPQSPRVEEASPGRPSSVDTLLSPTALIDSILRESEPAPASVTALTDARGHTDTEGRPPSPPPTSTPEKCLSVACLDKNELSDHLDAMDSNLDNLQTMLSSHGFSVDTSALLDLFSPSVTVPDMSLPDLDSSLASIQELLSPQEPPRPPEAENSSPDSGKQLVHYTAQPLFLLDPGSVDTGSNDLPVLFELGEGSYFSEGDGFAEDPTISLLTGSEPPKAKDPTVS
Summary of the method: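 Using HepG2 with transfected cis-driven reporter constructs, compound effects on endogenous factor activity are scored as reporter mRNA change at 24 h. Detection: RT-PCR, HpaI digestion, capillary electrophoresis; bidirectional fitting to DMSO.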

[19] = ATG_MRE_CIS: Attagene CIS-FACTORIAL HepG2 Assay for human Metal Responsive Element (MRE) (AID 2282954); conditions: HepG2 MRE cis-reporter transcription, Attagene multiplex; actives raise or lower the signal
Summary of the method: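 HepG2 cells transiently transfected with cis-element-driven reporter units; mRNA measured 24 h after dosing. Reporter transcripts quantified by RT-PCR, FAM labelling, HpaI digestion and capillary electrophoresis; bidirectional fit versus DMSO.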

[20] = ATG_PBREM_CIS: Attagene CIS-FACTORIAL HepG2 Assay for human Phenobarbital-responsive Enhancer Module (PBREM) (AID 2282955); conditions: HepG2 PBREM cis-reporter, Attagene multiplexed transcription; actives raise or lower the signal
Summary of the method: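 Measures endogenous factor action on a phenobarbital-responsive enhancer module. HepG2 transiently carrying cis reporters, 24 h treatment, mRNA read-out by RT-PCR plus capillary electrophoresis.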

Measured: AC50

CCOC(=O)c1ccccc1C(=C1C=C(Br)C(=O)C(Br)=C1)c1cc(Br)c(O)c(Br)c1
active: [1] 108 µM | [3] 33.4 µM | [7] 43.6 µM | [8] 47.6 µM | [10] 37.7 µM | [11] 62.5 µM | [13] 28.8 µM | [16] 35.8 µM | [18] 20.6 µM | [19] 26.2 µM
inactive: [2] | [4] | [5] | [6] | [9] | [12] | [14] | [15] | [17]

O=c1cc[nH]c(=S)[nH]1
not listed: [18]
inactive: all other assays above

CC(=O)CC(N)=O
not listed: [20]
inactive: all other assays above

O=P(O)(O)Oc1ccccc1
not listed: [20]
inactive: all other assays above

CC(C)C(=O)C(C)C
active: [3] 59.4 µM | [8] 65.6 µM | [18] 68.7 µM
not listed: [19]
inactive: all other assays above

C#CC1(O)CC[C@H]2[C@@H]3CCC4=CCCC[C@@H]4[C@H]3CC[C@@]21C (stereo partly drawn)
active: [4] 55.9 µM | [5] 0.0188 µM | [6] 62.5 µM | [11] 0.849 µM | [17] 55.3 µM
not listed: [20]
inactive: all other assays above

O=C1CCCCCCCCCCCCCCCO1
active: [16] 122 µM | [18] 160 µM | [19] 180 µM
not listed: [17]
inactive: all other assays above
